Measurements published in ChEMBL document CHEMBL1961873, “Compounds: GSK PKIS; Assays: Nanosyn kinase panel” (2012).

Experiments:
[1] = target: Tyrosine-protein kinase SYK (Homo sapiens) (UniProt P43405); settings: at 1 µM
[2] = target: T1, Tyrosine-protein kinase Tec (Homo sapiens) (UniProt P42680); settings: at 0.1 µM
T1 sequence (whole entry): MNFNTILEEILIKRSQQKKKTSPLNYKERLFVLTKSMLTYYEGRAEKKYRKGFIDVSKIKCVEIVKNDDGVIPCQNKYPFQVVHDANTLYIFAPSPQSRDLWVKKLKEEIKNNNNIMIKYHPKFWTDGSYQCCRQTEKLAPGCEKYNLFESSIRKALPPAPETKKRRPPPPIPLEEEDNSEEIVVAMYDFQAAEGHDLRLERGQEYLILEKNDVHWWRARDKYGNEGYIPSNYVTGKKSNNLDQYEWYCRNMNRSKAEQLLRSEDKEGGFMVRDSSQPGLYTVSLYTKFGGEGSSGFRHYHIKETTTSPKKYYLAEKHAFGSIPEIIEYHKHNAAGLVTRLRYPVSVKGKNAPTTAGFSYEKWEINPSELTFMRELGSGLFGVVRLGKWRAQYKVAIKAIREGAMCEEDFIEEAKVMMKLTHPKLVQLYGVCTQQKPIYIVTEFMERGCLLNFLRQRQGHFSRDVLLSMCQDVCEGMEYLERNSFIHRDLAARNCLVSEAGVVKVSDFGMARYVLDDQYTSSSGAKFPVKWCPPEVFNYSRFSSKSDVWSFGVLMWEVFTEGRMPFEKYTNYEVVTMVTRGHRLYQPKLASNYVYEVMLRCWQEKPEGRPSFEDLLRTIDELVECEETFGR

[3] = target: T1, Tyrosine-protein kinase Tec (Homo sapiens); settings: at 1 µM
[4] = target: Angiopoietin-1 receptor (Homo sapiens) (UniProt Q02763); settings: at 0.1 µM
[5] = target: Angiopoietin-1 receptor (Homo sapiens) (UniProt Q02763); settings: at 1 µM
[6] = target: T2, Non-receptor tyrosine-protein kinase TNK1 (Homo sapiens) (UniProt Q13470); settings: at 0.1 µM
T2 sequence (whole entry): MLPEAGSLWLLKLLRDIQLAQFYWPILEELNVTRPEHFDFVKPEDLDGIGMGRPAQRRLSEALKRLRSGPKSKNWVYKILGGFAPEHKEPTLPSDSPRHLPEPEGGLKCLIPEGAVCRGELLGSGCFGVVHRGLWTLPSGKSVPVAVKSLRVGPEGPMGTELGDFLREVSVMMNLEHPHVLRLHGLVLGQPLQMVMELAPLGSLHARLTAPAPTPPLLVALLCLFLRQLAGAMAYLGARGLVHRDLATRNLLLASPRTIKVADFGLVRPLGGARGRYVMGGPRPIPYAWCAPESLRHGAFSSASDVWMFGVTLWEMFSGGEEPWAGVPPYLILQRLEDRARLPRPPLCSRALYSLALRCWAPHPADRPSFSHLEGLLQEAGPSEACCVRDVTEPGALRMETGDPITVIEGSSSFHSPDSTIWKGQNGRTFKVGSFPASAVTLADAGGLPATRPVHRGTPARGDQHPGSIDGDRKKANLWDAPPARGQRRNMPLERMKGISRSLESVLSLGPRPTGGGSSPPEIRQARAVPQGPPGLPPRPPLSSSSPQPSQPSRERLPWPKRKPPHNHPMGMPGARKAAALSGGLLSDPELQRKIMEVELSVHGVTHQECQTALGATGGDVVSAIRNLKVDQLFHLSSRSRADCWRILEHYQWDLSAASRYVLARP

[7] = target: T2, Non-receptor tyrosine-protein kinase TNK1 (Homo sapiens); settings: at 1 µM
[8] = target: Activated CDC42 kinase 1 (Homo sapiens) (UniProt Q07912); settings: at 0.1 µM
[9] = target: Activated CDC42 kinase 1 (Homo sapiens) (UniProt Q07912); settings: at 1 µM
[10] = target: High affinity nerve growth factor receptor (Homo sapiens) (UniProt P04629); settings: at 0.1 µM
[11] = target: High affinity nerve growth factor receptor (Homo sapiens) (UniProt P04629); settings: at 1 µM
[12] = target: BDNF/NT-3 growth factors receptor (Homo sapiens) (UniProt Q16620); settings: at 0.1 µM
[13] = target: BDNF/NT-3 growth factors receptor (Homo sapiens) (UniProt Q16620); settings: at 1 µM
[14] = target: NT-3 growth factor receptor (Homo sapiens) (UniProt Q16288); settings: at 0.1 µM
[15] = target: NT-3 growth factor receptor (Homo sapiens) (UniProt Q16288); settings: at 1 µM
[16] = target: T3, Tyrosine-protein kinase TXK (Homo sapiens) (UniProt P42681); settings: at 0.1 µM
T3 sequence (whole entry): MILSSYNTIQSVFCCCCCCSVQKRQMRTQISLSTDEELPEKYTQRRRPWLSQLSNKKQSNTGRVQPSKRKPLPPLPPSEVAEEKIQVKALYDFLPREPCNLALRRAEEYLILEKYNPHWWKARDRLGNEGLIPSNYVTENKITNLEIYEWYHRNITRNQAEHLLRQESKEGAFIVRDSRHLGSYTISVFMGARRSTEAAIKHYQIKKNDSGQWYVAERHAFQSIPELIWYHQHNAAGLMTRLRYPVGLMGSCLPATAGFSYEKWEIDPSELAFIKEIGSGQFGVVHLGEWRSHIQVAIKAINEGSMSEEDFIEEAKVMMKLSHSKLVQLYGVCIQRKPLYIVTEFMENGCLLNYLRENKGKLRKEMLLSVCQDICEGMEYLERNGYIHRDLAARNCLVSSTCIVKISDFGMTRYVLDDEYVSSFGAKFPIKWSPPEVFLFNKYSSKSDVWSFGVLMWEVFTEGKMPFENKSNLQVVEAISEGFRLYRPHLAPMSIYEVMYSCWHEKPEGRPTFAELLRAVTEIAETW

[17] = target: T3, Tyrosine-protein kinase TXK (Homo sapiens); settings: at 1 µM
[18] = target: Non-receptor tyrosine-protein kinase TYK2 (Homo sapiens) (UniProt P29597); settings: at 0.1 µM;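 further: each value is a mean of the inhibition readings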
[19] = target: T4, Dual specificity protein kinase TTK (Homo sapiens) (UniProt P33981); settings: at 1 µM;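 further: reported figures are mean TTK inhibition at 1 µM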
T4 sequence (whole entry): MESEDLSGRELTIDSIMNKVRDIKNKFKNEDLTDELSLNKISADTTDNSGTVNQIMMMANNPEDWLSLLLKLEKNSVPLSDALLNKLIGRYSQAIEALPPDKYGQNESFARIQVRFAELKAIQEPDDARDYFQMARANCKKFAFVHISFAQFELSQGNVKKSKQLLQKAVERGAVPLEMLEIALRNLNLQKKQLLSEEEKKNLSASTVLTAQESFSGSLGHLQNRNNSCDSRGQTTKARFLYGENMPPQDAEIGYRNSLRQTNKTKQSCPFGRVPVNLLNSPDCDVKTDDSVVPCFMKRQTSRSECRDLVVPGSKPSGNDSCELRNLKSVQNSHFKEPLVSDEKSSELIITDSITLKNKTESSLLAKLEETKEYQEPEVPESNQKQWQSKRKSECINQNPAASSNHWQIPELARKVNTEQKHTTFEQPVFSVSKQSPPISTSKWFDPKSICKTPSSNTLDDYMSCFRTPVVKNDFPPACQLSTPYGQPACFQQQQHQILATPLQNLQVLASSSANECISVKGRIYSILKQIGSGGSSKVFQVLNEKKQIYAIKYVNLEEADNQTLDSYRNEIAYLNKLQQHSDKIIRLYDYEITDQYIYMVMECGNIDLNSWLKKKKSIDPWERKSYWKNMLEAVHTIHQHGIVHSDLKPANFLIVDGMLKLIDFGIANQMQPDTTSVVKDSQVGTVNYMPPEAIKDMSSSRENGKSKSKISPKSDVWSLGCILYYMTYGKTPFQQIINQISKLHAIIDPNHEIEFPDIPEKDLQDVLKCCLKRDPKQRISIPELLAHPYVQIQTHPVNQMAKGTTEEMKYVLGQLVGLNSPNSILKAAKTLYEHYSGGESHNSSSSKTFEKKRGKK

[20] = target: T5, Aurora kinase A (Homo sapiens) (UniProt O14965); settings: at 0.1 µM;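 further: each reported value is a mean percent inhibition of Aurora-A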
T5 sequence (whole entry): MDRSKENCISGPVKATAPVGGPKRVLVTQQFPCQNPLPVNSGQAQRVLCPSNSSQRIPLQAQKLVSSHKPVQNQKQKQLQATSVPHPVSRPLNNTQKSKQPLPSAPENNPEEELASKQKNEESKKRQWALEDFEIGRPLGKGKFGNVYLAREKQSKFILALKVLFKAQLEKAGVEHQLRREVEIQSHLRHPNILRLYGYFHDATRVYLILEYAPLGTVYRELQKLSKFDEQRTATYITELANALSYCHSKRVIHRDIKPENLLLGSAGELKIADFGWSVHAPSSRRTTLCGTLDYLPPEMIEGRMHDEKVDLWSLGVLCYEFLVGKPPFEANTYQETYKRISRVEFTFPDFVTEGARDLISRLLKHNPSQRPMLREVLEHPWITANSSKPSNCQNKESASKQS

Chain of Activated CDC42 kinase 1 (Homo sapiens) (Q07912 whole entry, looked up): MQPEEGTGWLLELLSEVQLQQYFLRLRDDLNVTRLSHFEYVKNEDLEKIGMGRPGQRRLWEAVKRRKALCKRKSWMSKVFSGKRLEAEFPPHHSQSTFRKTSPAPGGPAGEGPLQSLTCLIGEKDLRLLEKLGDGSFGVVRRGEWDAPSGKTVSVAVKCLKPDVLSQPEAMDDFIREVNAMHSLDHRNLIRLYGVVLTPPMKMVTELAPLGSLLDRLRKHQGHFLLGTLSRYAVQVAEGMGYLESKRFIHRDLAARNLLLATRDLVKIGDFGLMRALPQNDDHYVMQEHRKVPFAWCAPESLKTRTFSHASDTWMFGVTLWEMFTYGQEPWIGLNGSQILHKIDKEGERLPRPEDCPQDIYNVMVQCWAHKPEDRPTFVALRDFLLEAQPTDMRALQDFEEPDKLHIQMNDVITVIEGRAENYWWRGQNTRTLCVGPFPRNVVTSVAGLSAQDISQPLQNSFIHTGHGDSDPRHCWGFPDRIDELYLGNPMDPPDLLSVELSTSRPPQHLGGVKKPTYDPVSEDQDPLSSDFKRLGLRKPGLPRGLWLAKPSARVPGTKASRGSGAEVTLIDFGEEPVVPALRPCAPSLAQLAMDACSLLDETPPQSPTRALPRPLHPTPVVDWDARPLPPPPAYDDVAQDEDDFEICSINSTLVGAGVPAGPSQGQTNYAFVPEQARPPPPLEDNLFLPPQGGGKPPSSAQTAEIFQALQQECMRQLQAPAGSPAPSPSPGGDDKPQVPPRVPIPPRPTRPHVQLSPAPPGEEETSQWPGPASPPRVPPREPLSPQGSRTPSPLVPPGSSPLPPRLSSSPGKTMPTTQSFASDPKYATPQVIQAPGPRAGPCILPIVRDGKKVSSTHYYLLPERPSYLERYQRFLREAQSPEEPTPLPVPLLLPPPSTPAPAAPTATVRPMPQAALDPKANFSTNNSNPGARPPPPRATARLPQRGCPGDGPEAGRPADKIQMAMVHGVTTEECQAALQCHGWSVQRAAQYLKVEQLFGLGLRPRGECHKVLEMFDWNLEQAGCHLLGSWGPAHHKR
Chain of BDNF/NT-3 growth factors receptor (Homo sapiens) (Q16620 32-822 limits assumed): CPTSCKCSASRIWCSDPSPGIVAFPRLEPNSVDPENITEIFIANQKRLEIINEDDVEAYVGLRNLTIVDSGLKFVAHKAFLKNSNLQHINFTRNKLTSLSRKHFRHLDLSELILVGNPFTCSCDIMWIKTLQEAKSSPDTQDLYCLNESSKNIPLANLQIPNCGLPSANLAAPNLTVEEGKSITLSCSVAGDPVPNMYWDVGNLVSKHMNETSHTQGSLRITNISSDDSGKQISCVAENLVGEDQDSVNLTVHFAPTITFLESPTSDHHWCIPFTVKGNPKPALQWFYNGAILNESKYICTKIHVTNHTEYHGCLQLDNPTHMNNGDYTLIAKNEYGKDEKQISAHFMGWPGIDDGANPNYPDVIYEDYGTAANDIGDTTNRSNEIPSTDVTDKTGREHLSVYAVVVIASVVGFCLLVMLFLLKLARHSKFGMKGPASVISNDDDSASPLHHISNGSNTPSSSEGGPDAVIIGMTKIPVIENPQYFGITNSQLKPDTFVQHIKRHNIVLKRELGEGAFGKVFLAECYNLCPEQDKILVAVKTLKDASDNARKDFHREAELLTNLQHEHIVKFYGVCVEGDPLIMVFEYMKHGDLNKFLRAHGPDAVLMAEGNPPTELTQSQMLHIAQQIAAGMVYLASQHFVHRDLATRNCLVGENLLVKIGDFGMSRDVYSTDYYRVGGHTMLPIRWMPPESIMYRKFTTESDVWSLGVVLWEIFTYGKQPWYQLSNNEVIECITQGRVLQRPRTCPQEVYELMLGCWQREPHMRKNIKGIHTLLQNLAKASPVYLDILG
Chain of Non-receptor tyrosine-protein kinase TYK2 (Homo sapiens) (P29597 whole entry): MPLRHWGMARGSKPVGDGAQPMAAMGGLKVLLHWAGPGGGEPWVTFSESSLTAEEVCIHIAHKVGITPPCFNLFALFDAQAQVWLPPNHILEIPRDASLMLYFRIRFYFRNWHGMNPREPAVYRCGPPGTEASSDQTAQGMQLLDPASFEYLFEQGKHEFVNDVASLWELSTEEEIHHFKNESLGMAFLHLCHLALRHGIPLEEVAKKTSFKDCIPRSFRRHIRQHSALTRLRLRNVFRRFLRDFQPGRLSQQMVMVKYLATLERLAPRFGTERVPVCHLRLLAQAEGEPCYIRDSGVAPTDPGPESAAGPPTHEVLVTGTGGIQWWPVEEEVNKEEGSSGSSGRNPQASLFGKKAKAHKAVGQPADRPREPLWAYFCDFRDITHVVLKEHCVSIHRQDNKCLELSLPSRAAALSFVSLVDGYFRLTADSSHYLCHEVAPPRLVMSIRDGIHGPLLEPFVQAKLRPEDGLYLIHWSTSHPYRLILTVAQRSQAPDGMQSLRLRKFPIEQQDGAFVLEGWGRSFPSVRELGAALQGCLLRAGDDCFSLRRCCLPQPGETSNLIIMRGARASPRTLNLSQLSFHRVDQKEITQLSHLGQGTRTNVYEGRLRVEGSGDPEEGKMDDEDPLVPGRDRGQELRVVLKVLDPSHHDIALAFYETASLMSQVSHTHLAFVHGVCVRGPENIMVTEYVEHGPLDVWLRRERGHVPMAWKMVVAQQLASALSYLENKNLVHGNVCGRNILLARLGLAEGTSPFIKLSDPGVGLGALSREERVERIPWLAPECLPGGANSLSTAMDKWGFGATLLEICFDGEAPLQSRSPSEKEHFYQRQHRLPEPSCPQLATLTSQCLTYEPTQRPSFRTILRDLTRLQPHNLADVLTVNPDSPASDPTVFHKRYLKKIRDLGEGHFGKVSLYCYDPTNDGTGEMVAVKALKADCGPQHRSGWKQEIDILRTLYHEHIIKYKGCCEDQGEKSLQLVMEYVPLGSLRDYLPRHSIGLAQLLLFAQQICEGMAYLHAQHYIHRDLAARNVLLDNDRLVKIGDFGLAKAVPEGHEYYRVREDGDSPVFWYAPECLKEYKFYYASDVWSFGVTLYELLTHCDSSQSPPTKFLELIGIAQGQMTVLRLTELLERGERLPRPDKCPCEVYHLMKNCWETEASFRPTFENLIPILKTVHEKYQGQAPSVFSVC
Chain of NT-3 growth factor receptor (Homo sapiens) (Q16288 32-839 limits assumed): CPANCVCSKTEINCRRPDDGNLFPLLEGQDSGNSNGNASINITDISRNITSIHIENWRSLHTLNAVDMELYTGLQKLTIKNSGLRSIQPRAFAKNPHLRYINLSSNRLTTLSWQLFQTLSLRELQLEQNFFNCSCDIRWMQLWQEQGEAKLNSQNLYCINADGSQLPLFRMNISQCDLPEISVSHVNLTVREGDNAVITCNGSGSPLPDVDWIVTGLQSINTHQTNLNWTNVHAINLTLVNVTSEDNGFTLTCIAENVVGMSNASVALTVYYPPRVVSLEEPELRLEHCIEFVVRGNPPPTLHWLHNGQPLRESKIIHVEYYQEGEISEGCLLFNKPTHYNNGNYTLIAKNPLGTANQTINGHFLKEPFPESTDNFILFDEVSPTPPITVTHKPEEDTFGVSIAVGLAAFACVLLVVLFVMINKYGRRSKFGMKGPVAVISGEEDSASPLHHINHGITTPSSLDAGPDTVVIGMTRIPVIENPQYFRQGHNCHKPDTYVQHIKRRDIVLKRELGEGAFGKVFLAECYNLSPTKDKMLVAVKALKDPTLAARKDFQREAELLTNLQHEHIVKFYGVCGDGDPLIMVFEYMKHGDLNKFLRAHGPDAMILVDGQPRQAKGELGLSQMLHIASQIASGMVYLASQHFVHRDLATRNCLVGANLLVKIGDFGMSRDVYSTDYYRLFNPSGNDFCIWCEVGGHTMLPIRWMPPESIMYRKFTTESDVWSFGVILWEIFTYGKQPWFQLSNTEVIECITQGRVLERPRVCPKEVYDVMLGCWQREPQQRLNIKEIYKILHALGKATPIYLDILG
Chain of High affinity nerve growth factor receptor (Homo sapiens) (P04629 33-796 limits assumed): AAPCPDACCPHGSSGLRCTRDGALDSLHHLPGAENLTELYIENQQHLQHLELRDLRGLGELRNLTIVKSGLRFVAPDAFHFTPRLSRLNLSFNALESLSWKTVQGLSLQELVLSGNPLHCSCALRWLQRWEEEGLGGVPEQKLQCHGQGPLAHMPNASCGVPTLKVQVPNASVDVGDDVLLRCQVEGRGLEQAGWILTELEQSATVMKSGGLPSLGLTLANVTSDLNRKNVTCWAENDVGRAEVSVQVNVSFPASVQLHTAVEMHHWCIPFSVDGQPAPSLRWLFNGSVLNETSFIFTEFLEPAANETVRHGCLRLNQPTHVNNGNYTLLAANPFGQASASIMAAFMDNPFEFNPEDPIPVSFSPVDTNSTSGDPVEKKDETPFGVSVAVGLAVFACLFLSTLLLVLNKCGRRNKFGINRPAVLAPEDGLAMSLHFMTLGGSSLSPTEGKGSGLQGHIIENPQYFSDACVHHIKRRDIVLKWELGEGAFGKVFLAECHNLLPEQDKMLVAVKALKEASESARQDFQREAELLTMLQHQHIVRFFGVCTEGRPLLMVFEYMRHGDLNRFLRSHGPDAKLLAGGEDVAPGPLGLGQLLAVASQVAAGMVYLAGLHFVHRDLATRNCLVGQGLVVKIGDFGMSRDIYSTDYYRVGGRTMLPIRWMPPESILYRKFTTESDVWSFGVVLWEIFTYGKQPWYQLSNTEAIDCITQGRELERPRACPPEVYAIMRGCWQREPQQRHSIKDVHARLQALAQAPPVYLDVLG

SMILES	inhibition [1] [%]	inhibition [2] [%]	inhibition [3] [%]	inhibition [4] [%]	inhibition [5] [%]	inhibition [6] [%]	inhibition [7] [%]	inhibition [8] [%]	inhibition [9] [%]	inhibition [10] [%]	inhibition [11] [%]	inhibition [12] [%]	inhibition [13] [%]	inhibition [14] [%]	inhibition [15] [%]	inhibition [16] [%]	inhibition [17] [%]	inhibition [18] [%]	inhibition [19] [%]	inhibition [20] [%]
CCCN1CCCC(c2ccc(Nc3nc(Nc4cc(F)ccc4C(N)=O)c4cc[nH]c4n3)c(OC)c2)C1 (stereo not given)	75.8	4.67	9.82	4	4.28	41.2	81	5.79	41.1	3.35	5.65	4.46	6.11	3.36	5.51	3.48	6.47	-2.19	79.6	1.81
O=S(=O)(CCOCc1ccc(-c2ccc3ncnc(Nc4ccc(OCc5cccc(F)c5)c(Cl)c4)c3c2)o1)c1ccccc1	1.2	0.41	0.9	3.25	2.48	1.59	5.35	-0.03	-0.95	-0.1	3.9	2.42	2.72	0.35	0.31	-0.26	2.63	-3.63	11	1.6
CCn1c(-c2nonc2N)nc2ccc(F)cc21	-1.93	6.29	3.97	2.7	1.79	7.71	9.97	1.53	3.08	2.92	2.84	4.03	4.23	3.74	4.75	1.94	0.47	-3.66	11.6	3.17
CN(C)CCCn1c(-c2nonc2N)nc2cnccc21	0.37	4	4.06	0.92	1.59	1.08	-3.93	0.54	0.77	1.3	3.29	-0.15	3.55	-0.01	3.2	3.61	4.3	-2.99	0.63	3.15
Cc1cc(-c2ccccn2)cc(C)c1/C=C/c1cncc(-c2nn[nH]n2)c1	-0.42	4.67	12.4	2.01	8.32	9.02	50.8	0.32	2.33	2.23	10	3.94	4.13	1.49	2.54	2.93	4.47	-2.23	9.95	1.9
CC(C)c1ccc2c(c1)NC(=O)/C2=N/Nc1ccc(S(N)(=O)=O)cc1	1.53	1.22	3.98	1.55	3.02	2.2	9.9	0.13	4.69	3.96	26.1	4.87	31.5	7.71	34.9	1.51	3.5	0.63	3.55	1.5
NS(=O)(=O)c1cccc(-c2cc3ccncc3cc2OCc2ccccc2)c1	-1.17	5.34	8.79	4.31	7.65	1.24	4.7	0.71	1.65	1.41	5.54	2.94	6.23	1.81	6.72	4.1	10.2	-2.99	11.2	3.18
